ALDH1A1 block: qHTS Assay for Inhibitors of Aldehyde Dehydrogenase 1 (ALDH1A1); Purified ALDH1A1, NADH fluorescence, propionaldehyde substrate; 7.3% of 220,000 active; Potency, µM (top dose mostly 75.3 µM), without a hit: at the top dose activity, negative = inhibition, hits mostly inhibitors;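 note: potency is the fitted concentration of half-maximal effect; plate controls were no enzyme wells and a reference inhibitor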
IMPase Li inh: qHTS Assay for Identifying the Cell-Membrane Permeable IMPase Inhibitors: Potentiation with Lithium. AID 1457, 2008. CHO-M1 cells, IP1 TR-FRET (IP-One), carbachol + lithium. Potency, µM (doses to about 59.4 µM), for inactives: at the top dose activity, negative = IMPase inhibition, hits mostly inhibitors. 0.35% of 210,000 active; active = well fitted inhibition curve with a large enough effect; inconclusive = small, poorly fitted or top-dose-only effect; inactive = no such curve, though single readings can be large or run the other way;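 note: IP1 builds up when IMPase is blocked and the TR-FRET signal falls; potency is the fitted concentration of half-maximal effect; plate controls were basal vehicle for no effect and high inhibitor control for full effect; nearly all actives have a fitted effect of over 50% in size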
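Steps: plate 2000 CHO-M1 cells per well and culture 16–30 h; add compound and lithium; incubate 30 min, 37C; add d2-IP1 tracer and Eu cryptate anti-IP1 antibody in lysis buffer; read after 10 min at room temperature.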
HPGD inh: qHTS Assay for Inhibitors of HPGD (15-Hydroxyprostaglandin Dehydrogenase); 4.3% of 150,000 active; purified HPGD, NADH fluorescence kinetic, PGE2 substrate; Potency, µM, inactives show at the highest dose activity change, negative = inhibition, most hits filed as inhibitors; 15-hydroxyprostaglandin dehydrogenase [NAD(+)] (Homo sapiens), P15428; note: potency is the fitted concentration of half-maximal effect
Target sequence (P15428 whole entry, looked up): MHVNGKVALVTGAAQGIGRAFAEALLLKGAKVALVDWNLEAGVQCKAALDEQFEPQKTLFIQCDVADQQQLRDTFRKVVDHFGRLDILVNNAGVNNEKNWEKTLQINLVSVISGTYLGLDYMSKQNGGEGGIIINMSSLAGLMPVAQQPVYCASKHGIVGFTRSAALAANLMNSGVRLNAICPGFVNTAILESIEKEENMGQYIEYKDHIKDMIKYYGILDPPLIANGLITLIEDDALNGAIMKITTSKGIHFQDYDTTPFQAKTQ
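NADH formation kinetics: reaction with 30 uM PGE2 and 1 mM NAD+ (final), 20 nM enzyme, Tris-HCl pH 8 with Tween 20, after 15 min compound preincubation at room temperature. Fluorescence change, last versus first of five reads.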
PNC inhibitor: High Content Assay for Compounds that inhibit the Assembly of the Perinucleolar Compartment. PC3M PTB-GFP, PNC prevalence imaging, 16 h; active compounds read low. activity change (PNC), negative = inhibition, % at 10 µM. 3.1% of 140,000 active. AID 2417, 2010;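 active = readout at or below -70, meaning at least 70% loss of cells showing the perinucleolar compartment, a nuclear body marking cancer cells; inconclusive = readout between -30 and a set limit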;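 note: plate controls were DMSO wells for no effect and camptothecin positive control wells for full effect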
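Read-out is percentage of cells bearing a perinucleolar compartment, from automated 20x imaging of fixed, Hoechst-stained PC3M PTB-GFP cells. Cells were seeded 4 h, then exposed 16 h to compound (23 nl of library stock) in duplicate plates.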
IMPase cell inh: qHTS Assay for Identifying the Cell-Membrane Permeable IMPase Inhibitors. CHO-M1 cells, IP1 accumulation, HTRF TR-FRET ratio. 120,000 tested, under 10 active. Inositol monophosphatase 1 (Rattus norvegicus), P97697. inhibition (IP1 accumulation), % at 46.1 µM; active = well fitted curve in the direction sought with a large enough effect in the signal ratio, not every such curve was filed as active; inconclusive = small, poorly fitted or top-dose-only effect, or a change in a side signal; inactive = no such curve, though single readings can be large or run the other way; the % refers to the signal ratio;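 note: cells stimulated with carbachol in lithium chloride buffer; plate controls were DMSO basal wells for no effect and reference inhibitor wells for full effect; higher means more IMPase inhibition seen as more IP1 and lower FRET ratio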
Target sequence (P97697 whole entry, looked up): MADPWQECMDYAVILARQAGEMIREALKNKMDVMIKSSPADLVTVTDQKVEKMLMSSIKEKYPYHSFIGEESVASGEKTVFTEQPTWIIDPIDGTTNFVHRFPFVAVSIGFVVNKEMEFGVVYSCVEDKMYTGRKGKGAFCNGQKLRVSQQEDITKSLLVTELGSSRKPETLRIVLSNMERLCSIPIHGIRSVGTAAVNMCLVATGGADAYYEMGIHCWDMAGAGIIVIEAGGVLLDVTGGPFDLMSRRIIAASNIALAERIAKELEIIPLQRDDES
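The IP-One HTRF competitive assay in carbachol-stimulated CHO-M1 cells quantifies cellular IP1. Compounds spanned up to 46 uM final, and activity is expressed as AC50 from concentration-response fits of the ratio and donor data.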
Numbers without * were called inactive; ? = inconclusive; / = not tested or not shown; [ ] = dose if it differs, or a comment. Most compounds without a hit are left out; they make up all but 11% or so of the library. Unless noted, calls come from the whole dose curve; as a rule, active = well fitted inhibition curve with a large enough effect (not every such curve was filed as active); inconclusive = small, poorly fitted or top-dose-only effect, or another doubt; inactive = no such curve, though single readings can be large or run the other way. Unless noted, % is set by controls: 0 for no effect and ±100 for the full control effect.

SMILES	ALDH1A1 block	IMPase Li inh	HPGD inh	PNC inhibitor	IMPase cell inh
O=C(c1ccncc1)N1CCC[C@@]2(CCN(c3ccncc3)C2)C1	9%	7%	-6%	/	/
O=C(c1ccco1)N1CCCN(Cc2nc(-c3ccc4c(c3)OCO4)no2)CC1	22µM*	8%	/	/	/
O=C(CSc1nnc(-c2cccnc2)o1)c1cc2ccccc2oc1=O	?	-1%[38.3 µM]	-16%	-99*	-7
O=C(NCc1ccco1)c1cc(-c2ccccn2)nc2ccccc12	-12%	-12%[38.3 µM]	-5%	27	1
COCCNC(=O)[C@H](C)/C=C(\c1cccnc1)C(NC(=O)OCc1ccccc1)c1ccc(C(=O)OC)cc1 (some centres undefined)	-4%	3%	-7%	/	/
Cc1ccc(C=Nc2ccccc2C(N)=O)o1	?	-9%	?	-93*	/
CC1=NOC(=O)/C1=C\c1ccc(-c2ccc(Br)cc2)o1	10µM*	-13%	/	/	/
CCN(CC)c1ccc2c(c1)C(=O)N(C)C2=O	?	8%[38.3 µM]	18µM*	-21	-8
COc1ccc(NC(=O)C2CCN(S(=O)(=O)c3ccc(OC)c(OC)c3)CC2)c(OC)c1	-8%	-13%[38.3 µM]	-6%	-121*	-4
COCCNc1ccnc(-c2ccccc2CN(C)C)n1	10%	6%	-3%	/	/
CCOc1ccc(OCC)c(Nc2cc(C)nc3nc(C)nn23)c1	3%	4%	0.5µM*	29	/
CN(c1ccccc1)S(=O)(=O)c1ccc(NC(=S)NC(=O)C2CC2)cc1	?	8%	-7%	0	/
COc1ccc(CCC(=O)Nc2cccc(Cl)c2)cc1	-11%	-6%	-9%	-83*	/
O=c1oc(-c2ccc(Cl)c(Cl)c2)nn1-c1ccc(C(F)(F)F)cn1	13%	/	/	/	/
O=C(Cn1c(S(=O)(=O)Cc2ccccc2)nc2ccccc21)N1CCCCC1	25µM*	13%[38.3 µM]	-18%	?	15
C=CCNC(=S)NNc1nc2c(c(=O)[nH]1)C1(CCCC1)Cc1ccccc1-2	3.5µM*	0%	?	-9	-6
CC(Sc1nnnn1-c1ccccc1)C(=O)Nc1ccccc1-c1ccccc1 (centres undefined)	?	11%	-1%	-134*	/
O=C(Nc1cccc(-c2nc3ncccc3o2)c1)c1sc2cc(Cl)ccc2c1Cl	-13%	11µM*	?	?	-1
Cc1ccnc2c(N3C(=O)C4C5c6ccccc6C(c6ccccc65)C4C3=O)cccc12 (centres undefined)	?	1%[38.3 µM]	-10%	14	-8
CC#CCN1c2ccccc2[C@]23C[C@@H](C(=O)OC)N(S(=O)(=O)c4c(C)noc4C)C2=NC(C(=O)OC)=C(C(=O)OC)[C@H]13	8%[13.5 µM]	-7%	-15%	/	/
CCC(=O)Nc1ccc(S(=O)(=O)Nc2ccc(Cl)nn2)cc1	-8%	-5%	-15%	-80*	/
CN(Cc1ccccc1)C(=S)NC(=O)c1ccc(-c2ccccc2)cc1	?	10µM*	14µM*	?	3
CS(=O)(=O)N1CCN(c2ccc([N+](=O)[O-])c(N3CCOCC3)c2)CC1	-10%	1%[38.3 µM]	-12%	2	2
CCOC(=O)c1[nH]c2c(c1Cc1ccccc1)C(=O)CC(c1ccc(OC)cc1)C2 (centres undefined)	/	/	/	/	12
COc1ccc(C(=O)N/N=C/c2ccc(OC)c(CN3CCc4cc(OC)c(OC)cc4C3C)c2)cc1 (centres undefined)	?	17%	/	/	/
SMILES	ALDH1A1 block	IMPase Li inh	HPGD inh	PNC inhibitor	IMPase cell inh
COC(=O)CNC(=O)c1cccc(-c2ccc(OC)cc2)c1	-5%	-3%	/	/	/
Cn1ccs/c1=N\C(=O)Nc1cccc(Cl)c1	7%	3%	/	/	/
COc1ccc(N2C(=O)CC(Sc3ccccc3C(=O)O)C2=O)c([N+](=O)[O-])c1 (centres undefined)	1µM*	8%	/	/	/
CNc1ccc(/C=C2\COc3ccccc3C2=O)cc1[N+](=O)[O-]	14%	27%[38.3 µM]	1.6µM*	11	-3
CCN(CC)CCNC(CC(=O)Nc1ccc(Cl)cc1Cl)C(=O)O (centres undefined)	7.1µM*	-4%	6%	-26	6
Cc1cc(C)c(S(=O)(=O)N2CCCOC2CNC(=O)C(=O)NCc2ccco2)c(C)c1 (centres undefined)	6%	-1%	-5%	8	/
O=C(NC(=S)Nc1ccc(N2CCOCC2)cc1)c1ccc2c(c1)OCCO2	20µM*	2%	?	-17	/
CCSC1=C(C#N)C(c2ccc(OC)c(OC)c2)CC(=O)N1 (centres undefined)	-7%	26%[38.3 µM]	2%	?	7
Cc1cc(N)ccc1-n1c(C)ccc1C	10µM*	-4%[38.3 µM]	-7%	-28	-2
C[C@H](N=C(NC#N)Nc1ccncc1)C(C)(C)C	-5%	11%	-28%	/	2
CCc1ccc(/C=C2\Oc3cc(OS(C)(=O)=O)ccc3C2=O)cc1	-8%	-3%	-13%	-2	4
CC(=O)c1cc2cc(O)ccc2o1	?	11µM*	?	?	-15
O=C(Nc1nnc(SCC(=O)N2CCCCC2)s1)C1CCCCC1	?	1%	14µM*	-27	4
Cc1ccc(NC(=O)c2ccccc2OCC(=O)Nc2cccc(Cl)c2C)nc1	-4%	13%	/	/	/
COc1ccccc1C1C(C(=O)c2cc3ccccc3o2)=C(O)C(=O)N1CCN1CCOCC1 (centres undefined)	20µM*	32µM*	-11%	21	-24
CNC(=S)NNc1ccccc1[N+](=O)[O-]	14µM*	-12%	/	/	/
O=C(Nc1ccccc1Br)C1CCC(=O)N1Cc1ccccc1Cl (centres undefined)	15%	-2%	0%	?	1
Nc1nnc(SC2CC(=O)N(c3ccccc3)C2=O)s1 (centres undefined)	3.5µM*	2%[38.3 µM]	32µM*	11	3
CC(=O)c1ccc2c(c1)C1C=CCC1C(c1ccc(S(=O)(=O)N3CCOCC3)cc1)N2 (centres undefined)	25µM*	-5%	-9%	70	/
O=C(c1cnccn1)N1CCC2(CC1)CN(Cc1ccccc1)C2	-1%	18%	-6%	/	/
O=S(=O)(N/N=C/c1c(F)cccc1Cl)c1ccccc1	6.3µM*	23%[38.3 µM]	-8%	-28	26
COc1ccc(Cc2nnc(-c3cccc(C)c3)o2)cc1OC	-7%	2%	18µM*	20	14

Assay outcomes deposited in PubChem by National Center for Advancing Translational Sciences (NCATS).
